This passage reports activation results from PubChem BioAssay AID2796 (The Scripps Research Institute Molecular Screening Center, 2010).

Screen size: about 320,000 compounds; about 8,000 (2.5%) were called active. Many of the other results were omitted from the sample, so actives are more common in it than they were. A number with no mark means an inactive call. Cut-off read from the data, not from the text of the source: active = activation above about 47%; inactive = the rest.

Aryl hydrocarbon receptor (Homo sapiens), sequence (P35869 whole entry, looked up): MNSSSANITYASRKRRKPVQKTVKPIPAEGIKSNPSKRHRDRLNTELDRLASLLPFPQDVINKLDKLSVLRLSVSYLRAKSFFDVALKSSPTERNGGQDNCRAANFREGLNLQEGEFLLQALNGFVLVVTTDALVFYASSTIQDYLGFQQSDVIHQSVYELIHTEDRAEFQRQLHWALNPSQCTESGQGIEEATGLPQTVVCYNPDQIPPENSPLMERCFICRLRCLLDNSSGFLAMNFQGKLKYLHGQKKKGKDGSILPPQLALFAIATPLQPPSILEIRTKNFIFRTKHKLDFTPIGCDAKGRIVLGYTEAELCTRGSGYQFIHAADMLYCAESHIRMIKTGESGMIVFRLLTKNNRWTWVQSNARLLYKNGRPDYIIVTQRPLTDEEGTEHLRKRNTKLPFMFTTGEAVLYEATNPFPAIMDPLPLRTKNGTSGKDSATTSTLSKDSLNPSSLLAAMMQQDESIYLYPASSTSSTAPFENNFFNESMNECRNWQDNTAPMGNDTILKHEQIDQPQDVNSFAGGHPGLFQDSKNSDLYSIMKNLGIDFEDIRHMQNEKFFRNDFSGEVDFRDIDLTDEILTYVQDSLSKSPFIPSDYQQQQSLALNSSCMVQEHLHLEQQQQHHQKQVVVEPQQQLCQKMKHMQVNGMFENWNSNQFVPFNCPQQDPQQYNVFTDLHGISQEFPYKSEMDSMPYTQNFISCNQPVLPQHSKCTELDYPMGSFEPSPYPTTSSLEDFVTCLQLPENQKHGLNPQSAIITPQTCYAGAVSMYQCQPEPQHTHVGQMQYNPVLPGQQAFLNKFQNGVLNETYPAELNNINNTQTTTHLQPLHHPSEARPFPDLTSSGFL

This experiment addresses Aryl hydrocarbon receptor (Homo sapiens) (UniProt P35869). The experiment in a line: AHR activators, primary screen, cell-based, luminescence, luciferase reporter, human (AID 2796).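 Note: 0% = vehicle wells and 100% = reference agonist.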 The settings on record: AHR-responsive luciferase reporter cells, at 5 µM, hits give high values.
Take `CC(=O)c1ccc(NC(=O)Nc2ccc([N+](=O)[O-])cc2C)cc1`: the activation is -4.23%.
The value for `CCCCNC(=S)N/N=C1\CCCCc2ccccc21` was 13.7%; that for `Cc1ccc2nc(-c3ccncc3)cc(C(=O)Nc3ccc4c(c3)OCCO4)c2c1` was 5.93%.
On to `CCOC(=O)C1(Cc2ccccc2C)CCCN(C(=O)c2ccc(COC)o2)C1` (stereo not drawn), for which the activation was 20.8%.
Then `Cc1ccc(NC(=O)CSc2cccc3cccnc23)c(C)c1`, with 10.7%.
`CC(Sc1nnc(C2CC2)n1C1CC1)C(=O)Nc1ccc(C(N)=O)cc1` (stereo not drawn): the activation was -0.58%.
Then `COc1cc2[nH]c(=S)n(CCN3CCCCC3C)c(=O)c2cc1OC` (stereo not drawn), with 7.8%; and `CN1c2ccc([N+](=O)[O-])cc2C(C)(C)C12C=Cc1cc(C(=O)O)ccc1O2` (stereo not drawn), with 0.9%.
Then `Cc1ccc(C(=O)NNc2ncnc3ccccc23)cc1`, with 19.4%; and `O=C(/C=C(O)/C=C/c1ccc(O)cc1)/C=C/c1ccc(O)cc1`, with -0.31%; and `O=C(CCCCCN1C(=O)c2cccc3cccc(c23)C1=O)NCc1ccco1`, with 76.8% (active).
Take `CCN1CN(Cc2ccccc2)CNC1=S`: the activation is 2.74%.
Then `COc1cc2nc(Cl)nc(NCCO)c2cc1OC`, with -0.57%; and `CCCOc1ccccc1-c1nc(SCCC(=O)O)n[nH]1`, with 10.6%.
As for `Cn1c(=O)c(C(=O)Nc2ncccn2)c(O)c2ccccc21`, the activation was 66.7% (active).
Regarding `COc1cccc(-c2cc(C(=O)N/N=C/c3ccc(OC)c(COC(C)=O)c3)c3ccccc3n2)c1`, the activation was 54.1% (active).
Then `Cc1cccc(NC(=O)/C=C/c2ccc3c(c2)OCO3)n1`, with -3.06%; and `Cc1ccc(C)c(NC(=O)C(OC(=O)c2ccc(C)s2)c2ccccc2)c1` (stereo not drawn), with 29.4%.
`O=C(CN1CCN(c2ccc(Cl)cc2)CC1)NCc1cccs1`: the activation was -1.24%.
Then `O=C1CC2(CCCC2)C(=O)N1CN1CCN(S(=O)(=O)c2ccc(F)cc2F)CC1`, with 1.21%; and `C=CCC1(C(=O)N(C)Cc2ccccc2)CCN(C(=O)OC(C)(C)C)CC1`, with 5%; and `Cc1cc(N2CCOCC2)nc(-c2ccc(Br)cc2)n1`, with 86.8% (active).
On to `COc1ccc(N(Cc2ccc(N(C)C)cc2)C(=O)c2ccc(S(C)(=O)=O)cc2)cc1`, for which the activation is -2.92%.
Then `O=C(NCCCn1ccnc1)c1cc(Br)c(Br)s1`, with 57.3% (active); and `COc1cccc(/C=C/c2ccc3ccccc3n2)c1OC(C)=O`, with 8.53%.
For `C/C(=N\NC(=O)c1cccc([N+](=O)[O-])c1)c1cccnc1`, the activation was 43%.
With `CC1CC(C)(C)CC2(C1)NC(=O)N(CC(=O)Nc1nccs1)C2=O` (stereo not drawn), the activation was 2.2%.
The value for `CCn1c(=N)n(CC(=O)c2cccc(OC)c2)c2ccccc21` was 50.3% (active); that for `COc1ccccc1CCNC(=O)CN1C(=O)NC2(CCCC2)C1=O` was -2.06%; that for `O=C(Nc1ccc(C(=O)N2CCCCC2)cc1)c1cccc([N+](=O)[O-])c1` was -1.69%.
The value for `O=C(COC(=O)c1ccco1)Nc1ccc(Cl)cn1` was 10.9%; that for `Fc1ccc2[nH]c3c(N4CCSCC4)ncnc3c2c1` was 58.6% (active).
`Cc1cc(=O)oc2cc(OCC(=O)N3CCN(c4ccc(F)cc4)CC3)c(Cl)cc12`: the activation is -0.42%.
For `Cc1ccc(-n2c(SCC(=O)NCCC3=CCCCC3)nc3n[nH]c(C)c3c2=N)cc1Cl`, the activation is 24.8%.
Then `OCCCNc1nccc(-c2cc(Nc3cccc(Cl)c3)ncn2)n1`, with -11.1%; and `Cn1c(/C(C#N)=C2/CCCCCN2)nc2ccccc21`, with 67.6% (active); and `O=S(=O)(Cc1ccccc1)c1nc2ccccc2n1Cc1ccccn1`, with -1.4%.
Then `CCc1nnc(NC(=O)/C=C/c2ccc(C)o2)s1`, with 28.2%; and `COC(C(=O)Nc1ccc(S(=O)(=O)Nc2ccc(C)c(C)c2)cc1)c1ccccc1` (stereo not drawn), with -0.6%.
As for `COc1cc(NC(=O)Nc2ccc(C)cc2)cc([N+](=O)[O-])c1`, the activation is 61.8% (active).
In the case of `O=C(/C(=C/c1cccc(Cl)c1)c1nc2ccccc2[nH]1)c1ccccc1`, the activation was 44.8%.
The value for `COc1ccc(OCc2cc(C(=O)N3CCCC3)no2)c2ccccc12` was 50.9% (active).
Turning to `O=C(Nc1ccc(Cl)cc1)N1CCc2[nH]c3ccccc3c2C1`, the activation is 25.4%.
As to `S=C1NC(c2ccccc2)=NCN1c1ccc(Br)cc1`, the activation was 1.57%.
As for `CC1CCCCC12NC(=O)N(CC(=O)Nc1ccc(S(=O)(=O)Nc3ncccn3)cc1)C2=O` (stereo not drawn), the activation is 0.23%.
For `COc1ccc(C(=O)N2CCN(c3ccc(C(C)=O)cc3F)CC2)cc1S(=O)(=O)NC1CC1`, the activation was 2.09%.
Consider `O=C(Cc1ccc([N+](=O)[O-])cc1)Nc1ccc(C(=O)N2CCOCC2)cc1`, for which the activation was 0.42%.
In the case of `O=c1oc(-c2ccco2)nc2sc3c(c12)CCCCC3`, the activation was 5.12%.
For `Cc1c(C(=O)Nc2ccccn2)oc2ccc(Br)cc12`, the activation was 49.7% (active).
As to `CCCOc1ccc(Cn2ccnc2)cc1[N+](=O)[O-]`, the activation is 59.2% (active).
As for `CCOC(=O)c1cccc(NC(=O)C2CCCN(S(=O)(=O)c3cnc[nH]3)C2)c1` (stereo not drawn), the activation was 0.81%.
Turning to `COc1ccccc1C(=O)Nn1c(-c2cccs2)nc2ccccc2c1=O`, the activation is 13.9%.
For `COc1ccccc1-c1cnn2c(N3CCOCC3)cc(C)nc12`, the activation is 34.4%.
With `COC(=O)[C@]1(C)N[C@H](CN(C)C(=O)c2ccc(C(C)(C)C)cc2)[C@@H]2C(=O)N(C)C(=O)[C@@H]21`, the activation was 0.09%.
The value for `COc1cc(/C=N/NC(=O)CNC(=O)c2ccncc2)ccc1OC(C)=O` was 0.59%.
Turning to `COc1ccc(CCNC(=O)C(=O)NCC2OCCN2S(=O)(=O)c2cccs2)cc1OC` (stereo not drawn), the activation is -2.65%.
The value for `C=CCNc1nc(C)nc(OC)n1` was -0.26%; that for `O=S(=O)(O)Oc1c[nH]c2ccccc12` was 66.7% (active); that for `CCOC1CS(=O)(=O)CC1OCC` (stereo not drawn) was 1.87%.
The value for `CC1(C)CC(CCC(=O)Nc2ccccc2Cl)C(=O)O1` (stereo not drawn) was -0.84%.
Then `O=c1ccc2cc(S(=O)(=O)Nc3ccccc3F)ccc2o1`, with -0.99%.
In the case of `CC(=O)N1c2ccc(S(=O)(=O)N3CCCC(C(=O)Nc4ccc(C)cc4C)C3)cc2CC1C` (stereo not drawn), the activation is 0.6%.
Then `CCC1(C)Cc2c(sc3nc(SC)[nH]c(=O)c23)CO1` (stereo not drawn), with -2.64%; and `CCOC(=O)Cc1csc(NC(=O)COc2ccc3c(C)cc(=O)oc3c2)n1`, with 59.9% (active); and `CCCCC(CC)CNCc1cccn1CCN1CCOCC1` (stereo not drawn), with 1.27%.
With `CCSc1nnc(-c2cc3c(s2)-c2ccccc2CC3)o1`, the activation was 62.1% (active).
The value for `Cc1ccc(-n2[nH]c(C)c(/C=N/NC(=O)c3cccc([N+](=O)[O-])c3)c2=O)cc1C` was 15.9%; that for `COCCSc1nnc(NC(=O)CCS(=O)(=O)Cc2ccccc2)s1` was 22.7%; that for `Cn1c(=NC(=O)c2ccco2)sc2cccc(F)c21` was 58% (active).
Turning to `N#Cc1c(N2CCCCC2)nc(N)c2c(N)nc(SCC(=O)O)cc12`, the activation is 6.26%.
Take `O=C(Nc1ccc(NC(=O)c2ccco2)c(Cl)c1)c1cccc([N+](=O)[O-])c1`: the activation is 2.52%.
For the compound `Cc1ccnc(N2CCCC(C(=O)NC3CC3)C2)n1` (stereo not drawn), the activation was 1.42%.
In the case of `O=C(Nn1cnc2ccccc2c1=O)c1ccccc1`, the activation was 4.61%.
The value for `O=C(CC1C(=O)NCCN1Cc1ccc(-c2ccccc2)cc1)NCc1ccncc1` (stereo not drawn) was 0.69%; that for `COc1ccc(C)cc1Nc1nc(C)nc2c1oc1ccccc12` was 13.4%.
Then `Cc1nc2sc(C(=O)c3ccccc3)c(N)c2c2c1CCCC2`, with 85.3% (active); and `CC(=O)C1=C(O)C(=O)N(c2cccnc2)C1c1ccc([N+](=O)[O-])cc1` (stereo not drawn), with -2.61%; and `N#C/C(=C(/O)COC(=O)COc1ccc(Cl)cc1)c1nc2ccccc2[nH]1`, with 24.9%.
Consider `CCOc1ccccc1NC(=O)c1cccnc1`, for which the activation was 93.9% (active).
Then `CC(C)(C)c1cc(C(=O)N/N=C/c2ccc([N+](=O)[O-])s2)n[nH]1`, with -8.74%; and `CCOC(=O)[C@H]1[C@H]2COc3ccccc3[C@@H]2N2C(=O)CN(Cc3ccccc3)C(=O)[C@@]12C`, with 0.71%.
`CCOc1cc(/C=N/O)ccc1OCc1ccccc1F`: the activation is 50.4% (active).
The value for `S=C(NCCc1ccccc1)Nc1ccccc1` was 1.89%; that for `Cc1ccc2c(Cl)c(C(=O)Nc3nn[nH]n3)sc2c1` was 1.09%; that for `Nc1cccc(CCc2nc3ccccc3[nH]2)c1` was 6.68%.
The value for `CCN1/C(=C\c2ccc3ccccc3[n+]2CC)Sc2cc(C)ccc21` was -7.56%.
Take `COc1ccc(N2CC(C(=O)NCCN3C(=O)S/C(=C\c4cccnc4)C3=O)CC2=O)c(OC)c1` (stereo not drawn): the activation was -0.14%.
Then `CCCNC(=O)c1ccc(N2CCC3(CC2)CC(c2cccc(Br)c2)=NO3)c(NC(=O)c2ccco2)c1`, with -6.12%.
The value for `O=C(Oc1c(-c2ccco2)oc2ccccc2c1=O)c1cccnc1` was 2.09%; that for `OCc1ccc(-c2ccccc2)c(-c2ccccc2)c1` was -2.37%.
For the compound `O=C1N(c2ccc(Cl)cc2)C(c2ccc(Cl)cc2)N2CCCN12` (stereo not drawn), the activation was 54.2% (active).
The value for `CC1CCc2c(nc3ncnn3c2Nc2ccc(OC(F)(F)F)cc2)C1` (stereo not drawn) was 12.3%; that for `O=C(COC(=O)c1ccc[nH]c1=O)Nc1ccc2c(c1)OC(F)(F)O2` was 0.45%; that for `O=C(Nc1nnc(C2CC2)s1)c1ccccn1` was -1.71%.
Turning to `CC(C)[C@H](NC(=O)N1CCn2c1nc1ccccc12)C(=O)NCc1ccc2c(c1)OCO2`, the activation was 6.92%.
For the compound `CCOc1c2ccc(C(=O)NC3CCCc4ccccc43)cc2nn1CC` (stereo not drawn), the activation was 7.2%.
Consider `CCOC(=O)C1(S(=O)(=O)c2ccc(Cl)cc2)CCN(Cc2ccccc2)CC1`, for which the activation was 0.91%.
`Clc1cccc(Cl)c1Cn1nnc(-c2cccs2)n1`: the activation was 64.8% (active).
